Screens as filed in PubChem BioAssay.
Sampled rows, rich in hits. Any-hit rate of the full collection: about 0.57%.
PrP 5UTR inh: inhibition of PrP 5' UTR reporter expression | inhibition, % (no concentration beside the values) | cell-based PrP 5' UTR mRNA reporter, plate reader | 340,000 compounds, 0.35% hits | AID 488862, 2010; in the data active = inhibition above about 52%; note: 0 = median of the neutral control wells
TcdB inh: TcdB glycohydrolase inhibitors, primary screen, biochemical, single point, plate reader | Toxin B (Clostridioides difficile), P18177 | inhibition, % at 9.99 µM | 350,000 compounds, 0.24% hits | TcdB glycohydrolase enzymatic assay; in the data active = inhibition above about 10%
BioA inh: M. tuberculosis BioA enzyme inhibitors, primary screen, biochemical, plate reader, single point, HTS; AID 602481, 2012; 360,000 compounds, 0.096% hits; 7,8-diaminopelargonic acid synthase BioA (Mycobacterium tuberculosis); purified M. tuberculosis BioA enzyme; inhibition, % at 9.99 µM; in the data active = inhibition above about 40%
Y pestis TopoI: Yersinia pestis topoisomerase I inhibitors, primary screen, biochemical, cleavage product accumulation, plate reader, single point; Y. pestis Topo-I cleavage product accumulation; activity, % at 10 µM; 360,000 compounds, 0.064% hits; in the data active = activity above about 50%, passing the limit was not always enough
PrP 5UTR single: prion 5' UTR mRNA inhibition, cherry-pick retest | shares compounds with PrP 5UTR inh | cell-based prion protein 5' UTR reporter, plate reader | inhibition, % at 2.5 µM | 1,100 compounds, 48% hits; in the data active = inhibition above about 54%
* marks the source's active call; other numbers are inactive results; ? = inconclusive; . = not tested or not shown; ! = not active in a repeat.

SMILES	PrP 5UTR inh	TcdB inh	BioA inh	Y pestis TopoI	PrP 5UTR single
Cc1cc([N+](=O)[O-])c2ccccc2[n+]1[O-]	87*	.	.	-2	98*
CCOC(=O)C1(CC)Oc2ccccc2C(c2ccc(OC)cc2)=C1C(=O)OC (stereo unspecified)	71*	0	0	34	-7
CCS(=O)(=O)Nc1ccc2c(c1)C(=O)N(C)[C@@H]1CC[C@H](CC(=O)N3CCOCC3)O[C@@H]1CO2	.	0	0	.	.
CC[C@H](C)[C@@H](C(=O)N1CCCC1c1nccs1)N(C)C(=O)[C@H](CC(C)C)N(C)C(=O)[C@H](Cc1ccc(OC)cc1)N(C)C(=O)/C=C(\C)OC (stereo partly specified)	-20	0	3	41	.
CCOc1ccc(C(=O)c2cc([N+](=O)[O-])ccc2N2CCOCC2)cc1	58*	1	.	5	72*
COc1cc(NC(=O)c2cccs2)c(C(=O)OCC(=O)c2cc(C)n(-c3ccccc3)c2C)cc1OC	71*	.	0	-6	73*
Cc1cnc(C(=O)OCC(=O)NCc2ccccc2)cn1	-22	.	1	-4	.
C[C@@H]1CN([C@H](C)CO)C(=O)c2cccc(NC(=O)c3ccncc3)c2O[C@H]1CN(C)Cc1ccc(-c2ccccc2)cc1	.	0	-7	.	.
O=C(CSc1cccc2cccnc12)N/N=C/c1cccc(O)c1	-1	7	.	10	.
C=CCn1c(SCC(=O)c2ccccc2)nnc1-c1cc2ccccc2o1	-11	.	1	41	.
O=C(C1CCC1)N1CC2(C1)[C@@H](c1ccccc1)[C@@H](CO)N2Cc1ccccc1F	.	2	.	.	.
O=C(Nc1ccccc1Cl)c1ccccc1	-36	1	.	6	.
CCNC(=O)C[C@@H]1CC[C@H]2[C@@H](COC[C@@H](O)CN2C(=O)C2CC2)O1	.	-2	-1	.	.
Cc1[nH][nH]c(=O)c1N=Nc1ccccc1Cl	-11	2	.	-5	.
COc1ccc(OC)c(N/C=C/C(=O)c2ccccc2)c1	81*	0	-1	-5	61*
CC(C)(C)c1ccc(-c2cc(N)n[nH]2)cc1	64*	0	-2	0	?
CCC(=O)N1[C@H](CO)[C@H](c2ccccc2)C12CN(C(=O)Nc1cccc(OC)c1)C2	.	-1	.	.	.
c1ccn2cc(-c3ccc4c(c3)OCCO4)nc2c1	40	3	.	6	.
CC(=O)c1c(C)[nH]c(C(=O)Nc2nc(-c3ccc(Cl)cc3)cs2)c1C	-19	.	.	-12	.
CCC(=O)N1CC2(C1)CN(S(C)(=O)=O)[C@@H](CO)c1c2c2ccc(OC)cc2n1C	.	0	.	.	.
O=C(Nc1ccc(-c2nc3cccnc3s2)cc1)C1CCCO1 (stereo unspecified)	62*	2	-2	9	65*
O=C(Nc1ccccc1Cl)c1ccc(C(=O)Nc2ccccc2Cl)cc1	76*	1	.	-4	1
Cc1noc(C)c1NC(=O)N(C)C[C@H]1OCCCC[C@H](C)Oc2ccc(NS(C)(=O)=O)cc2C(=O)N([C@H](C)CO)C[C@@H]1C	.	.	1	.	.
CN(C(=O)OC(C)(C)C)c1ccc(-c2nc3ccccc3s2)cc1	90*	-2	8	35	88*
COCC(=O)Nc1ccc2c(c1)[C@@H]1C[C@H](CC(=O)NCC3CC3)O[C@@H](CO)[C@@H]1O2	.	1	-2	.	.
SMILES	PrP 5UTR inh	TcdB inh	BioA inh	Y pestis TopoI	PrP 5UTR single
C[C@@H]1CN([C@@H](C)CO)S(=O)(=O)c2ccc(-c3ccccc3)cc2O[C@H]1CN(C)C(=O)Cc1ccccc1	.	2	4	.	.
CC1Cc2nc(SCC(=O)N3CCN(c4ccccc4)CC3)n(C)c(=O)c2S1 (stereo unspecified)	-12	3	23	25	.
CCN1C=C(C(=O)c2ccccc2)C(=O)CC1	61*	0	-2	3	0
C[C@@H]1CN([C@H](C)CO)C(=O)c2cc(/C=C/c3ccccc3)cnc2O[C@@H]1CN(C)C(=O)C1CC1	.	1	.	.	.
CCN(CC)CCNC(=S)NC(=O)c1cn(-c2ccccc2)nc1-c1ccc(OC)cc1	67*	1	.	-7	6
COc1ccc(C(=O)c2cc([N+](=O)[O-])ccc2N2CCOCC2)cc1	83*	1	.	-6	80*
Cn1c(=O)c2c(nc(CN3CCN(c4ccccc4F)CC3)n2CCCc2ccccc2)n(C)c1=O	83*	.	3	-3	-3
COC1C(O)C(C)OC(OC2CCC3(C)C(CCC4C3C(O)CC3(C)C(C5=CC(=O)OC5)CCC43O)C2)C1O (stereo unspecified)	87*	-10	.	-1	82*
S=C(NCCSCc1ccc(Cl)cc1Cl)Nc1ccccc1	-3	.	-2	1	.
COCC#Cc1cnc2c(c1)C(=O)N([C@@H](C)CO)C[C@H](C)[C@@H](CN(C)C(=O)NC1CCCC1)O2	.	0	9	.	.
O=C(Cc1ccc(NC(=O)C2CCN(C(=O)c3ccccc3)CC2)cc1)Nc1ccc(C(=O)N2CCOCC2)cc1	-19	-4	1	9	.
C[C@]12CC[C@H](O)C[C@H]1CC[C@@H]1[C@@H]2CC[C@]2(C)[C@@H](C3=CC(=O)OC3)CC[C@]12O	77*	2	-1	2	84*
CCCCc1ccc(-c2ccc(Br)cc2)nc1	-95	1	-1	5	.
CCCN1[C@@H]2Cn3c(ccc(-c4ccc(OC)cc4)c3=O)[C@H]1[C@@H](C(=O)NCC)[C@@H]2CO	.	0	.	.	.
Cc1cc(C)c2cc(C)c3nnc(SCC(=O)NCc4ccc5c(c4)OCO5)n3c2c1	-6	.	-1	12	.
CCOC(=O)c1ccc(CNC(=O)CCC(=O)O)cc1	67*	.	-5	-3	-2
Cc1noc(C)c1NC(=O)N(C)C[C@H]1Oc2ccc(NS(=O)(=O)c3ccc(F)cc3)cc2CC(=O)N([C@H](C)CO)C[C@H]1C	.	0	-5	.	.
CCNC(=O)C[C@H]1CC[C@H]2[C@H](COc3ccc(NC(=O)c4cc(C)on4)cc3C(=O)N2C)O1	.	-1	-1	.	.
COc1ccc(CC2C(=O)NC(C)C(=O)N(C)C3C(=O)N(C)C(Cc4ccc(O)c(c4)Oc4ccc(cc4)C3O)C(=O)NC(C)C(=O)NC(C)C(=O)N2C)cc1 (stereo unspecified)	53*	1	.	20	41
CC1=CC(C)CC(C)OC(=O)CC(c2ccc(O)cc2)NC(=O)C(Cc2c(Br)[nH]c3ccccc23)N(C)C(=O)C(C)NC(=O)C(C)C1 (stereo unspecified)	74*	2	.	12	95*
COc1ccc(/C=N/Nc2nnc(C)n2N)cc1OC	76*	-2	0	-1	-8
C[C@H]1CCCCO[C@H](CN(C)S(=O)(=O)c2cn(C)cn2)[C@@H](C)CN([C@@H](C)CO)C(=O)c2cc(NC(=O)Nc3ccc4c(c3)OCO4)ccc2O1	.	0	0	.	.
COc1ccc(N/C=C/C(=O)c2cc(OC)c(OC)c(OC)c2)cc1	71*	1	2	-4	89*
